An excerpt weighted towards active compounds, which were near 2.3% of everything screened.
HepG2 tox – HepG2 cytotoxicity, counter-screen for TGF-b inhibitors; HepG2 CAGA-GFP viability, ATP luminescence, 18 h; Potency, µM (top dose mostly 46.1 µM), actives largely listed as cytotoxic; actives 0.76% (n = 410,000)
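CellTiter-Glo luminescence gave cytotoxicity after 18 hours at 37 degrees C. The cells were HepG2 CAGA-GFP in 1% FBS DMEM, stimulated with 500 pg/mL TGF-beta after compound addition. %Activity was normalised to no-cell wells (complete cell-killing) and DMSO (no toxicity), and curves were fitted and classified.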
ATXN2 expr inh – reduces ATXN2 reporter expression in HEK-293 cells; HEK-293 ATXN2-luciferase reporter, luminescence, 24 h; Potency, µM (series often up to 57 µM), hits mostly inhibitors; actives 0.72% (n = 360,000); AID 1745845; also: nearly all actives have a fitted effect of over 55% in size
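qHTS (up to 57 uM final) was run with 24 h compound exposure of reporter cells at 37 °C. Each well was multiplexed: SteadyGlo luminescence measured ATXN2-luciferase expression after a fluorogenic Gly-Phe-AFC viability readout (25 uM final).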
TGFb SMAD3 inh – blocks TGF-b signaling | Potency, µM (highest dose often 46.1 µM), usual class: inhibitors | actives 1.2% (n = 410,000) | HepG2 CAGA-GFP TGF-b/SMAD3 reporter, GFP fluorescence, 18 h; TGF-beta stimulated, 500 pg/mL final; also: nearly all actives have a fitted effect of over 65% in size
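Inhibition was scored as loss of TGF-beta-induced (500 pg/mL final, 18 hours, 37 degrees C) GFP in HEPG2 cells carrying a CAGA-GFP reporter, in DMEM with 1% FBS. Well GFP was summed per cell; Activity was normalised to unstimulated and stimulated DMSO wells, then concentration-response fitting.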
S2 tox – viability counter-screen for ATXN expression inhibitors; Potency, µM (top dose mostly 56.7 µM), actives largely listed as cytotoxic; S2 cells (HEK-293 line with an ATXN2-luciferase reporter) viability, CellTiter-Fluor protease fluorescence, 24 h; actives 0.49% (n = 400,000); AID 651635; also: nearly all actives have a fitted effect of over 40% in size
Large screens that a line does not name were inactive. Calls follow the shape of the dose curve; as a rule, active = well fitted curve in the direction sought with a large enough effect; inconclusive = small, poorly fitted or top-dose-only effect, or another doubt; inactive = no such curve, though single readings can be large; an effect the other way counts as inactive or inconclusive.

Cc1ccc(NC(=S)NNc2ncc(C(F)(F)F)cc2Cl)c(C)c1	TGFb SMAD3 inh inconclusive
CCCNC(=O)c1ccc(Cn2c(=O)c3cccn3c3cccnc32)cc1	none (no result: ATXN2 expr inh, S2 tox)
COc1cc2c(oc(=O)c3cc(C)cc(OC)c32)c2c(C3OC(C)C(O)C(C)(O)C3O)ccc(O)c12 (centres undefined)	TGFb SMAD3 inh 7.08µM, S2 tox inconclusive
CCCC(O)(c1ccc(Cl)cc1)C(CN1CCOCC1)c1ccccc1 (centres undefined)	TGFb SMAD3 inh 13µM, S2 tox inconclusive
COc1cc2nc(N3CCCN(C)CC3)nc(Nc3ccncc3)c2cc1OC	TGFb SMAD3 inh inconclusive (no result: ATXN2 expr inh, S2 tox)
O=C(COC(=O)C12CC3CC(CC(Cl)(C3)C1)C2)NCc1ccco1	none (no result: ATXN2 expr inh, S2 tox)
CC(C)N1C(=O)S/C(=C/c2ccc(Sc3nc4ccccc4[nH]3)o2)C1=O	ATXN2 expr inh inconclusive, TGFb SMAD3 inh 20µM
CC(C)C(C(=O)Nc1nccs1)N1C(=O)c2ccccc2C1=O (centres undefined)	HepG2 tox 6.3µM
Nc1cc(=O)[nH]c(=S)[nH]1	none (no result: ATXN2 expr inh, S2 tox)
CCOC(=O)Cn1cc(C#N)c2ccccc21	TGFb SMAD3 inh inconclusive
CC(=O)c1ccc(-c2cccc(-c3nc4ccccn4c3NC3CCCCC3)c2)cc1	ATXN2 expr inh inconclusive, TGFb SMAD3 inh inconclusive, S2 tox 16µM
Cc1ccc(-n2c(N)c(C(=O)Nc3c(C)n(C)n(-c4ccccc4)c3=O)c3nc4ccccc4nc32)cc1	ATXN2 expr inh 30µM (no result: S2 tox)
NS(=O)(=O)c1cccc(NC(=O)CSc2nn(-c3ccccc3)c(=S)s2)c1	none
O=C(NC1CCCC1)c1cnn2c1NC(=C1CC1)C=C2C(F)F	none (no result: ATXN2 expr inh, S2 tox)
O=c1cc(-c2cccc3c2Sc2ccccc2S3)oc(N2CCOCC2)c1	none (no result: HepG2 tox, TGFb SMAD3 inh, S2 tox)
COc1cccc(O)c1CN1CCCC(C(=O)c2cccc(C(F)(F)F)c2)C1 (centres undefined)	TGFb SMAD3 inh 15.8µM
O=C1c2ccccc2C(=O)N1c1cccc(O)c1	none (no result: ATXN2 expr inh, S2 tox)
CCCCCCc1cc2cc(C(=O)Nc3ccccc3)c(=O)oc2cc1O	ATXN2 expr inh 7.1µM, TGFb SMAD3 inh inconclusive
Cc1cccc(Cn2nnc3c2C(=O)c2ccccc2C3=O)c1	TGFb SMAD3 inh 3.2µM (no result: ATXN2 expr inh, S2 tox)
COc1ccc(-c2n[nH]c(C)c2-c2ccc(Cl)cc2)c(O)c1OC	HepG2 tox 18µM
COCc1c(C(=O)N2CCCCCC2)cnn1-c1nccc(-c2cccs2)n1	none (no result: HepG2 tox, ATXN2 expr inh, TGFb SMAD3 inh)
COC(=O)c1ccccc1-c1ccc(/C=N/Nc2nc(N3CCCC3)nc(N3CCCC3)n2)o1	ATXN2 expr inh inconclusive, TGFb SMAD3 inh 13µM, S2 tox inconclusive
CCc1nnc(N/N=C/c2ccccc2Cl)n1N	HepG2 tox 13µM, TGFb SMAD3 inh 11µM
CCn1cc([N+](=O)[O-])c(C(=O)N2N=C(c3ccc(Cl)c(Cl)c3)CC2c2ccccc2O)n1 (centres undefined)	ATXN2 expr inh inconclusive, TGFb SMAD3 inh 11µM (no result: S2 tox)
COc1ccccc1Cc1c(-c2cccc(Cl)c2)nc2ccc(C)cn12	TGFb SMAD3 inh 13µM (no result: S2 tox)
CCCCCC(O)(c1ccccc1)C(CN1CCOCC1)c1ccccc1 (centres undefined)	TGFb SMAD3 inh inconclusive
NC(Cc1ccc(C(F)(F)F)cc1)c1csc(NC(=O)Nc2ccccc2Cl)n1 (centres undefined)	ATXN2 expr inh inconclusive, TGFb SMAD3 inh inconclusive, S2 tox inconclusive
CCCCCCC(O)(c1ccccc1)C(CN1CCOCC1)c1ccccc1 (centres undefined)	TGFb SMAD3 inh 16µM
O=C(N/N=C/c1cn[nH]c1-c1ccc(Cl)cc1)c1ccc([N+](=O)[O-])cc1	none
CCOC(=O)c1c(-c2cccs2)csc1NC(C)=O	none
COc1cccc2c1[C@@H]1CN(CCCCn3c(=O)[nH]c4c(sc5ncc(-c6ccccc6)nc54)c3=O)C[C@@H]1CO2	ATXN2 expr inh inconclusive, TGFb SMAD3 inh 13µM, S2 tox inconclusive
CC(=O)c1ccc(OCC(=O)N2CCCCC2)cc1	none (no result: HepG2 tox, TGFb SMAD3 inh)
COc1ccc(Cn2nnnc2C(c2ccccn2)N2CCN(c3ccc(O)cc3)CC2)cc1 (centres undefined)	none (no result: ATXN2 expr inh, S2 tox)
COCC(=O)Oc1cc(-c2ccc(C)cc2C)c(OC(=O)COC)c(-c2ccc(C)cc2C)c1	HepG2 tox 7.1µM, TGFb SMAD3 inh inconclusive (no result: ATXN2 expr inh)
CCOc1cc(C2Nc3ccccc3C(=O)N2Cc2ccco2)ccc1OCc1ccccc1Cl (centres undefined)	TGFb SMAD3 inh inconclusive (no result: ATXN2 expr inh, S2 tox)
CSc1cc(C)c(OCC(=O)Nc2ccc(NC(C)=O)cc2)c(C)c1	HepG2 tox 0.2µM (no result: ATXN2 expr inh)

Bioassay records (PubChem)
